Data from PubChem BioAssay (NCATS).
Several values for one entry are separate records, joined by “and”; a condition that tells them apart may be missing. Equal entries are not always repeated. Results filed as inconclusive are left out. Entries that show only a call come without a potency. Activity calls are given as the source filed them. Unless noted, calls come from the whole dose curve; as a rule, active = well fitted curve in the direction sought with a large enough effect; inconclusive = small, poorly fitted or top-dose-only effect, or another doubt; inactive = no such curve, though single readings can be large; an effect the other way counts as inactive or inconclusive.

Legend:
[1] = system: Es-2; experiment: Primary qHTS to identify gynecologic anti-cancer compounds using libraries of approved drugs and bioactive compounds (AID 1345084); conditions: Gynecologic cancer cell panel viability, ATPlite luminescence, 48 h; series mostly up to 57.5 µM; note: nearly all actives have a fitted effect of over 55% in size; note: potency is the fitted concentration of half-maximal effect
Method in brief: (§1)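 Five-concentration response, 48 h; readout is ATP-driven luciferase luminescence.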

[2] = system: HeLa; experiment: as above; conditions: Gynecologic cancer cell panel viability, ATPlite luminescence, 48 h; series mostly up to 57.5 µM
Method in brief: as §1

[3] = system: Hek293T; experiment: as above; conditions: Gynecologic cancer cell panel viability, ATPlite luminescence, 48 h, control line for the selectivity index; series mostly up to 57.5 µM
Method in brief: as §1

[4] = system: OV90; experiment: as above; conditions: Gynecologic cancer cell panel viability, ATPlite luminescence, 48 h; series mostly up to 57.5 µM
Method in brief: as §1

[5] = system: PA-1; experiment: as above; conditions: Gynecologic cancer cell panel viability, ATPlite luminescence, 48 h; series mostly up to 57.5 µM
Method in brief: as §1

[6] = system: Tov-21-G; experiment: as above; conditions: Gynecologic cancer cell panel viability, ATPlite luminescence, 48 h; series mostly up to 57.5 µM
Method in brief: as §1

[7] = system: Tov112D; experiment: as above; conditions: Gynecologic cancer cell panel viability, ATPlite luminescence, 48 h; series mostly up to 57.5 µM
Method in brief: as §1

[8] = Drug repurposing screens with cells derived from glioblastoma tumor samples (AID 1345199); conditions: GBM patient neurospheres viability, ATP luminescence, 48 h; for activity, negative = cell killing: at 45.9 µM (top of the series); note: potency is the fitted concentration of half-maximal effect; for all read-outs here: nearly all actives have a fitted effect of over 40% in size
Method in brief: (§2)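 Primary testing used CD133+ neurospheres from four GBM patients, seven concentrations, 48 h exposure and ATP-based viability; confirmation added three slower-growing patient lines.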

[9] = system: astro; experiment: as above; conditions: viability, ATP luminescence, 48 h; series mostly up to 45.9 µM
Method in brief: as §2

[10] = system: SKOV3; experiment: Primary qHTS to identify gynecologic anti-cancer compounds using libraries of approved drugs and bioactive compounds (AID 1345084); conditions: Gynecologic cancer cell panel viability, ATPlite luminescence, 48 h; series mostly up to 57.5 µM; note: nearly all actives have a fitted effect of over 55% in size; note: potency is the fitted concentration of half-maximal effect
Method in brief: as §1

[11] = target: Nuclear receptor subfamily 1 group I member 2 (Rattus norvegicus) (UniProt Q9R1A7); experiment: qHTS assay for small molecule activators of the rat pregnane X receptor (rPXR) signaling pathway (AID 651751; call rule not given here); conditions: rPXR reporter cells, luciferase (One-Glo), 24 h
Chain of Nuclear receptor subfamily 1 group I member 2 (Rattus norvegicus) (Q9R1A7 whole entry, looked up): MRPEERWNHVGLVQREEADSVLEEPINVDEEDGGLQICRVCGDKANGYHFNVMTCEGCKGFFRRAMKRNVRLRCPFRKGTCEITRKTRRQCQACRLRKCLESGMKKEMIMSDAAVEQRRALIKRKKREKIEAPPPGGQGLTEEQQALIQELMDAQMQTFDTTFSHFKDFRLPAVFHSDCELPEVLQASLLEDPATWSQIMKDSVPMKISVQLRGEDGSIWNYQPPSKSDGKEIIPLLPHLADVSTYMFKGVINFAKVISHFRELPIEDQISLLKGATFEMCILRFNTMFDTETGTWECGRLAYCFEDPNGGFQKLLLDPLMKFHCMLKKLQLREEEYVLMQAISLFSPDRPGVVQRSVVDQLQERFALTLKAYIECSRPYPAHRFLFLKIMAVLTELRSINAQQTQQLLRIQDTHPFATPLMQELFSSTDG

[12] = qHTS assay for small molecule activators of the human pregnane X receptor (PXR) signaling pathway (AID 720659; call rule not given here)
[13] = system: JEG-3; experiment: Primary qHTS to identify gynecologic anti-cancer compounds using libraries of approved drugs and bioactive compounds (AID 1345084); conditions: Gynecologic cancer cell panel viability, ATPlite luminescence, 48 h; series mostly up to 57.5 µM; note: nearly all actives have a fitted effect of over 55% in size; note: potency is the fitted concentration of half-maximal effect
Method in brief: as §1

[14] = qHTS assay to identify inhibitors of the type 1 interferon - major histocompatibility complex class I in skeletal muscle: Counter screen cell viability and HiBit confirmation (AID 1347412); conditions: iHSKM muscle cells + IFN-b, HiBiT or CellTiter-Glo, 24 h; Potency: HiBiT; Viability, at 45.9 µM (top of the series); note: nearly all actives have a fitted effect of over 60% in size; note: potency is the fitted concentration of half-maximal effect
Method in brief: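 HLA-B*08:01–HiBiT knock-in immortalized human myoblasts (C25cl48) stimulated with 4.0 ng/ml human IFN-beta and dosed with compound in a 12-point 1:3 titration (top final 46 uM). After 24 hrs at 37 C, HiBiT lytic luminescence or CellTiter Glo ATP read out.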

SMILES	Potency [1]	Potency [2]	Potency [3]	Potency [4]	Potency [5]	Potency [6]	Potency [7]	activity, negative = cell killing ([8]; tumour line B)	activity, negative = cell killing ([8]; tumour line D)	Potency [9]	Potency [10]	max response [11]	outcome [12]	Potency [13]	Potency [14]	Potency ([8]; tumour line A)	Potency ([8]; tumour line D)
C#CCOC(C(=O)OCCN(C)C)(c1ccccc1)c1ccccc1	inactive	inactive	inactive	inactive	inactive	inactive	inactive	3.88% (inactive)	1.28% (inactive)	inactive							
NCC(O)c1ccc(O)cc1 (stereo unspecified)	inactive	inactive	inactive	inactive	inactive	inactive	inactive	-12.4% (inactive)	-9.81% (inactive)	inactive	inactive	2.53% (inactive)	inactive				
c1ccc2c(c1)OCC(C1=NCCN1)O2 (stereo unspecified)			28.2 µM (active)		15.8 µM (active)	15.8 µM (active)				15.8 µM (active)				inactive	inactive		
C[C@H]1O[C@@H](O[C@H]2[C@@H](O)C[C@H](O[C@H]3[C@@H](O)C[C@H](O[C@H]4CC[C@@]5(C)[C@H](CC[C@@H]6[C@@H]5CC[C@]5(C)[C@@H](C7=CC(=O)OC7)CC[C@]65O)C4)O[C@@H]3C)O[C@@H]2C)C[C@H](O)[C@@H]1O	282 nM (active) and 100 nM (active)	282 nM (active) and 89.1 nM (active)	282 nM (active) and 224 nM (active)	0.708 µM (active)	282 nM (active) and 126 nM (active)	112 nM (active) and 100 nM (active)	0.0891 µM (active)			0.1 µM (active)	251 nM (active) and 112 nM (active)	-1.87% (inactive)	inactive		0.0497 µM (active)		
O=C1NCN(c2ccccc2)C12CCN(CC1COc3ccccc3O1)CC2 (stereo unspecified)	inactive	inactive	inactive	inactive	inactive	inactive	inactive	-6.74% (inactive)		inactive	inactive					12.6 µM (active)	
Clc1ccc(COC(Cn2ccnc2)c2ccc(Cl)cc2Cl)cc1 (stereo unspecified)			inactive	17.8 µM (active)							28.2 µM (active)					2.24 µM (active)	12.6 µM (active)
CC(C)NCC(O)c1ccccc1Cl (stereo unspecified)	inactive	inactive	inactive	inactive	inactive	inactive	inactive	-16.7% (inactive)	-18.1% (inactive)	inactive	inactive						
CC(CCc1ccccc1)NC(C)C(O)c1ccc(O)cc1 (stereo unspecified)	inactive	inactive	inactive			inactive	inactive	-9.92% (inactive)	2.61% (inactive)	inactive	inactive					14.1 µM (active)	
C[C@]12CC[C@H]3[C@@H](CCC4=CC(=O)CC[C@@H]43)[C@@H]1CC[C@@H]2OC(=O)CCc1ccccc1	inactive	3.55 µM (active)	inactive	inactive		inactive	inactive				inactive						
CCC(COC(=O)c1cc(OC)c(OC)c(OC)c1)(c1ccccc1)N(C)C (stereo unspecified)	inactive	inactive		inactive	inactive	inactive	inactive			inactive							
N#CC(C#N)=Cc1ccc(O)c(O)c1	inactive	inactive	inactive	inactive			inactive				inactive						
N[C@@H](Cc1ccc(N(CCCl)CCCl)cc1)C(=O)O		inactive	inactive			inactive					inactive	1.48% (inactive) and 0.994% (inactive)		inactive			
CCCN1CCC[C@@H]2Cc3[nH]ncc3C[C@H]21	inactive	inactive	inactive	inactive	inactive	inactive	inactive	-3.57% (inactive)	-3.31% (inactive)	inactive	inactive						
CC(=O)Nc1cc([As](=O)(O)O)ccc1O	inactive	inactive		inactive	inactive	inactive	inactive	-26.4% (inactive)	-5.27% (inactive)	inactive	inactive			inactive			
CNC(=O)N1N=C(c2ccc(N)cc2)c2cc3c(cc2CC1C)OCO3 (stereo unspecified)	inactive				inactive	inactive								inactive			
CCCC1CCCCN1 (stereo unspecified)	inactive	inactive		inactive	inactive	inactive	inactive	-22.5% (inactive)	-32.7% (inactive)	inactive	inactive			inactive			
